Assay results published in PubChem BioAssay AID1159580 (chemical genetic matrix, 2015).
Among all 5,500 compounds or so, about 2,000 (36%) were called active. Roughly 18% stayed inconclusive and do not appear here. No stated cut-off is given here; in the data, active means normalized growth mostly below about 0.91 (no sharp cut-off); inconclusive means no clear call, values can overlap the other calls; inactive means mostly above about 0.92. This is one part of the list.

Assay: chemical genetic growth profiling, strain panel (AID 1159580);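 further: tested at 20 µM; growth read once vehicle control cultures reached saturation at 30 °C; 1 = growth at the plate median or of vehicle wells; lower values mean less growth of the strain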
Details: growth OD

Measured: normalized growth

COC(=O)CCC(C)[C@H]1CCC2C3C(C[C@H](O)[C@@]21C)[C@@]1(C)CC[C@@H](O)C[C@H]1C[C@H]3O (stereo not given in full)
inactive: S. cerevisiae deletion strains, locus YJR075W, strain HOC1, active compounds read low 0.986 | S. cerevisiae deletion strains, locus YKL009W, strain mrt4, active compounds read low 1.02 | S. cerevisiae deletion strains, locus YKL068W, active compounds read low 1 | S. cerevisiae deletion strains, locus YKL085W, strain MDH1 (second series), active compounds read low 1.01 | S. cerevisiae deletion strains, locus YKL085W, strain MDH1, active compounds read low 1.01 | S. cerevisiae deletion strains, locus YKL160W, strain elf1, active compounds read low 1.03 | S. cerevisiae deletion strains, locus YKR001C, strain vps1, active compounds read low 1 | S. cerevisiae deletion strains, locus YKR026C, strain gcn3, active compounds read low 1.03 | S. cerevisiae deletion strains, locus YKR091W, strain srl3, active compounds read low 1.01 | S. cerevisiae deletion strains, locus YLL001W, strain dnm1, active compounds read low 1.03 | S. cerevisiae deletion strains, locus YLL026W, active compounds read low 1.01 | S. cerevisiae deletion strains, locus YLL041C, strain sdh2, active compounds read low 1.01 | S. cerevisiae deletion strains, locus YLR027C, strain aat2, active compounds read low 1.01 | S. cerevisiae deletion strains, locus YLR039C, strain RIC1, active compounds read low 1.13 | S. cerevisiae deletion strains, locus YLR058C, strain SHM2, active compounds read low 1.01 | S. cerevisiae deletion strains, locus YLR102C, strain apc9, active compounds read low 1.03 | S. cerevisiae deletion strains, locus YLR113W, strain HOG1, active compounds read low 0.975 | S. cerevisiae deletion strains, locus YLR221C, strain rsa3, active compounds read low 1.02 | S. cerevisiae deletion strains, locus YLR258W, strain gsy2, active compounds read low 1.03 | S. cerevisiae deletion strains, locus YLR262C, strain YPT6 (second series), active compounds read low 1.02 | S. cerevisiae deletion strains, locus YLR262C, strain YPT6, active compounds read low 1.09 | S. cerevisiae deletion strains, locus YLR268W, strain sec22, active compounds read low 1.01 | S. cerevisiae deletion strains, locus YLR320W, strain mms22, active compounds read low 1.04 | S. cerevisiae deletion strains, locus YLR330W, strain CHS5, active compounds read low 1.01 | S. cerevisiae deletion strains, locus YLR342W, strain FKS1 (second series), active compounds read low 1.02 | S. cerevisiae deletion strains, locus YLR342W, strain FKS1, active compounds read low 1.01 | S. cerevisiae deletion strains, locus YLR357W, strain rsc2, active compounds read low 1.03 | S. cerevisiae deletion strains, locus YLR370C, strain arc18, active compounds read low 1.01 | S. cerevisiae deletion strains, locus YLR371W, strain rom2, active compounds read low 1.02 | S. cerevisiae deletion strains, locus YLR384C, strain iki3, active compounds read low 1 | S. cerevisiae deletion strains, locus YLR418C, strain cdc73, active compounds read low 0.932 | S. cerevisiae deletion strains, locus YML016C, strain PPZ1, active compounds read low 1.04 | S. cerevisiae deletion strains, locus YML032C, strain rad52, active compounds read low 1.01 | S. cerevisiae deletion strains, locus YML120C, strain ndi1, active compounds read low 1.02 | S. cerevisiae deletion strains, locus YML124C, strain tub3, active compounds read low 1.02 | S. cerevisiae deletion strains, locus YMR058W, strain fet3, active compounds read low 1.02 | S. cerevisiae deletion strains, locus YMR078C, strain ctf18, active compounds read low 1.04 | S. cerevisiae deletion strains, locus YMR125W, strain sto1, active compounds read low 1.03 | S. cerevisiae deletion strains, locus YMR129W, active compounds read low 1.01 | S. cerevisiae deletion strains, locus YMR205C, strain PFK2, active compounds read low 1.02 | S. cerevisiae deletion strains, locus YMR223W, strain ubp8, active compounds read low 0.996 | S. cerevisiae deletion strains, locus YMR231W, strain pep5, active compounds read low 1.01 | S. cerevisiae deletion strains, locus YMR263W, strain SAP30, active compounds read low 1.01 | S. cerevisiae deletion strains, locus YMR307W, strain GAS1, active compounds read low 0.86 | S. cerevisiae deletion strains, locus YNL067W, strain RPL9B, active compounds read low 1 | S. cerevisiae deletion strains, locus YNL071W, strain lat1, active compounds read low 1.01 | S. cerevisiae deletion strains, locus YNL128W, strain TEP1, active compounds read low 1.02 | S. cerevisiae deletion strains, locus YNL153C, strain GIM3, active compounds read low 0.988 | S. cerevisiae deletion strains, locus YNL183C, strain NPR1, active compounds read low 0.955 | S. cerevisiae deletion strains, locus YNL209W, strain ssb2, active compounds read low 1.02 | S. cerevisiae deletion strains, locus YNL233W, strain BNI4, active compounds read low 0.957 | S. cerevisiae deletion strains, locus YNL248C, strain rpa49, active compounds read low 1.04 | S. cerevisiae deletion strains, locus YNL250W, strain rad50, active compounds read low 1.01 | S. cerevisiae deletion strains, locus YNL271C, strain bni1, active compounds read low 1.02 | S. cerevisiae deletion strains, locus YNL298W, strain CLA4, active compounds read low 0.993 | S. cerevisiae deletion strains, locus YNL307C, strain MCK1, active compounds read low 1.03 | S. cerevisiae deletion strains, locus YNL322C, strain KRE1 (second series), active compounds read low 1.03 | S. cerevisiae deletion strains, locus YNL322C, strain KRE1, active compounds read low 1.02 | S. cerevisiae deletion strains, locus YNR049C, strain mso1, active compounds read low 1.01 | S. cerevisiae deletion strains, locus YNR052C, strain pop2, active compounds read low 1.01 | S. cerevisiae deletion strains, locus YOL006C, strain TOP1, active compounds read low 0.974 | S. cerevisiae deletion strains, locus YOL012C, strain htz1 0.777 | S. cerevisiae deletion strains, locus YOL147C, strain pex11, active compounds read low 1.03 | S. cerevisiae deletion strains, locus YOR001W, strain rrp6, active compounds read low 0.985 | S. cerevisiae deletion strains, locus YOR061W, strain CKA2, active compounds read low 1.04 | S. cerevisiae deletion strains, locus YOR069W, strain VPS5, active compounds read low 1.06 | S. cerevisiae deletion strains, locus YOR070C, strain gyp1, active compounds read low 0.995 | S. cerevisiae deletion strains, locus YOR080W, strain dia2, active compounds read low 1.01 | S. cerevisiae deletion strains, locus YOR083W, strain WHI5, active compounds read low 1.03 | S. cerevisiae deletion strains, locus YOR106W, strain vam3, active compounds read low 1.01 | S. cerevisiae deletion strains, locus YOR136W, strain idh2, active compounds read low 1.02 | S. cerevisiae deletion strains, locus YOR144C, strain elg1, active compounds read low 1.02 | S. cerevisiae deletion strains, locus YOR184W, strain ser1, active compounds read low 0.986 | S. cerevisiae deletion strains, locus YOR231W, strain MKK1, active compounds read low 0.991 | S. cerevisiae deletion strains, locus YOR265W, strain rbl2, active compounds read low 1.01 | S. cerevisiae deletion strains, locus YOR270C, strain vph1, active compounds read low 0.913 | S. cerevisiae deletion strains, locus YOR290C, strain snf2, active compounds read low 0.977 | S. cerevisiae deletion strains, locus YOR316C, strain cot1, active compounds read low 1.03 | S. cerevisiae deletion strains, locus YPL051W, strain arl3, active compounds read low 1.01 | S. cerevisiae deletion strains, locus YPL078C, strain atp4, active compounds read low 1.03 | S. cerevisiae deletion strains, locus YPL106C, strain sse1, active compounds read low 1.05 | S. cerevisiae deletion strains, locus YPL240C, strain hsp82, active compounds read low 1 | S. cerevisiae deletion strains, locus YPL241C, strain CIN2, active compounds read low 1.02 | S. cerevisiae deletion strains, locus YPL256C, strain CLN2, active compounds read low 0.981 | S. cerevisiae deletion strains, locus YPR119W, strain clb2, active compounds read low 1.03 | S. cerevisiae deletion strains, locus YPR141C, strain kar3, active compounds read low 1.03 | S. cerevisiae deletion strains, locus YPR163C, strain tif3, active compounds read low 1.03 | S. cerevisiae deletion strains, locus YPR167C, strain met16, active compounds read low 1.03 | S. cerevisiae deletion strains, strain wtn01, active compounds read low 1.01 | S. cerevisiae strains, strain wild type, active compounds read low 1.02
